Assay results: PubChem BioAssay AID651946 (Broad Institute, 2012)
Potency and affinity values are given separately. Calls of active or inactive are those of the source.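 Rule for the calls: active = toxic compound whose fitted half-effect dose of signal loss is at most twice its top tested dose; inconclusive = flat fit losing 30 to 70% signal, or poor fit; inactive = the rest.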

Assay: cytotoxicity in HeLa cells, dose response, cytotoxicity control, cell-based, plate reader, dry powder (AID 651946)
Conditions: HeLa viability, ATP luminescence (CellTiter-Glo), 48 h; series mostly up to 26 µM; activity change, negative = cytotoxicity: at the top concentration

**Q.** Which “activity change, negative = cytotoxicity” value does the source give for `Fc1ccc(-c2nnc(SCc3cn(-c4ccccc4)nn3)o2)cc1` here?
**A.** -16% (inactive)

**Q.** Which “activity change, negative = cytotoxicity” value does the source give for `CS(=O)(=O)c1ccccc1-c1nnc(SCc2ccccc2)o1` here?
**A.** -4.85% (inactive)

**Q.** With `FC1(F)CN(CCSc2nnc(-c3ccccc3)o2)C1` as the compound, how does the “activity change, negative = cytotoxicity” value read?
**A.** 0.959% (inactive)

**Q.** For `Cc1ccccc1CSc1nnc(-c2ccccc2)o1`, which “activity change, negative = cytotoxicity” value is on record?
**A.** 0.598% (inactive)

**Q.** With `Fc1ccc(-c2nnc(SCc3ccccn3)o2)cc1` as the compound, how does the “activity change, negative = cytotoxicity” value read?
**A.** -15.3% (inactive)

**Q.** With `c1ccc(CSc2nnc(-c3cc4ccccc4o3)o2)cc1` as the compound, how does the “activity change, negative = cytotoxicity” value read?
**A.** 5.73% (inactive)

**Q.** For `c1ccc(CNCCSc2nnc(-c3ccccc3)o2)cc1`, which “activity change, negative = cytotoxicity” value is on record?
**A.** -6.02% (inactive)

**Q.** Which “activity change, negative = cytotoxicity” value does the source give for `c1ccc(-c2nnc(SCCN3CCOCC3)o2)cc1` here?
**A.** -3.35% (inactive)

**Q.** For `c1ccc(-c2nnc(SCCN3CCCC3)o2)cc1`, which “activity change, negative = cytotoxicity” value is on record?
**A.** -0.13% (inactive)

**Q.** Which “activity change, negative = cytotoxicity” value does the source give for `O=C(Cc1ccccc1)C(C(=O)c1nnc(-c2ccccc2)o1)c1ccccc1` (stereo not given) here?
**A.** -1.18% (inactive)

**Q.** Which “activity change, negative = cytotoxicity” value does the source give for `c1ccc(-n2cc(CSc3nnc(C4CCCC4)o3)nn2)cc1` here?
**A.** 0.271% (inactive)

**Q.** With `c1ccc(CSc2ncc(-c3ccccc3)o2)cc1` as the compound, how does the “activity change, negative = cytotoxicity” value read?
**A.** 6.4% (inactive)

**Q.** With `COc1ccccc1-c1nnc(SCc2ccccc2)o1` as the compound, how does the “activity change, negative = cytotoxicity” value read?
**A.** -6.55% (inactive)

**Q.** With `c1ccc(-c2nnc(SCCN3CCN(c4ccccc4)CC3)o2)cc1` as the compound, how does the “activity change, negative = cytotoxicity” value read?
**A.** -6.89% (inactive)

**Q.** Which “activity change, negative = cytotoxicity” value does the source give for `Fc1ccc(Cn2cc(CSc3nnc(C4CCC4)o3)nn2)cc1` here?
**A.** -6.56% (inactive)
